The results in this text go back to PubChem BioAssay (NCATS).

Inconclusive results are not listed. Values without a mark were called inactive. The source made the active and inactive calls. Calls come from the whole dose curve; as a rule, active = well fitted inhibition curve with a large enough effect; inconclusive = small, poorly fitted or top-dose-only effect; inactive = flat fitted curve, though single readings scatter.
% is set by controls: 0 for no effect and ±100 for the full control effect; potency is the fitted concentration of half-maximal effect.

The assay has as its system CRL-7250. Nature of the assay: Cytotoxic Profiling of Annotated Libraries Using Quantitative High-Throughput Screening (AID 1296008). Note: nearly all actives have a fitted effect of over 60% in size. The following applies: Five cell lines viability, CellTiter-Glo ATP luminescence, 48-72 h; max response: stronger effect = lower value. The gist of the method:
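Cells exposed to compounds for 48 or 72 hr at 37 degrees Celsius. Viability read as ATP-coupled luminescence with CellTiter-Glo after 10 min at room temperature.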
Background: In ATP-based viability assays light output follows the ATP content of the culture.
For the molecule `COc1cc(C2c3cc4c(c(O)c3CC(CO)C2C(=O)O)OCO4)cc(OC)c1O` (centres undefined), the Potency was 3.17 µM (active).

As for `COC(=O)[C@@]1(c2ccc(C)cc2)C[C@H]1CN1CCC(O)(c2ccccc2)CC1`, the max response was 3.12%.

As for `CCC[C@@H]1O[C@@H]2C[C@H]3[C@@H]4CCC5=CC(=O)C=C[C@]5(C)[C@H]4[C@@H](O)C[C@]3(C)[C@]2(C(=O)CO)O1`, the max response was 0.403%.

For the molecule `CC(=O)NC1C(OC(C)(C)C2CCC3(C)C=C(C4CCC5C4(C)CC(O)C4OC(C(C)(C)O)CCC45C)CCC3O2)OC(CO)C(O)C1O` (centres undefined), the max response is 0.702%.

For the molecule `CC1(C)CC[C@]2(C(=O)O)[C@H](O)C[C@]3(C)C(=CCC4[C@@]5(C)CC[C@H](O[C@@H]6O[C@H](CO[C@@H]7OC[C@H](O)[C@H](O)[C@H]7O[C@@H]7OC[C@@H](O)[C@H](O)[C@H]7O)[C@@H](O)[C@H](O)[C@H]6O[C@@H]6O[C@H](CO)[C@@H](O)[C@H](O)[C@H]6O)C(C)(C)C5CC[C@]43C)[C@@H]2C1` (some centres undefined), the max response is -10.1%.

As for `CC(C)(C)C(=O)CN1C(=O)[C@H](NC(=O)Nc2cccc(C(=O)O)c2)CN(C2CCCCC2)c2ccccc21`, the max response is 1.1%.

Turning to `CC(=O)N1CCc2ccc(O)c(OC3OC(COC4OCC(O)(CO)C4O)C(O)C(O)C3O)c2C1Cc1ccc(O)cc1` (centres undefined), the max response is -12.6%.

For `C[C@@H]1O[C@@H](OC[C@H]2O[C@@H](Oc3cc(O)cc4c3C(=O)C(O)(Cc3ccc(O)cc3)O4)[C@H](O)[C@@H](O)[C@@H]2O)[C@H](O)[C@H](O)[C@H]1O` (some centres undefined), the max response is 3.09%.

Take `OCCc1ccc(O[C@@H]2O[C@H](CO)[C@@H](O)[C@H](O)[C@H]2O)cc1`: the max response is 2.72%.

`C[C@]1(CO)CCC[C@]2(C)C3=C(CCC12)COC3` (some centres undefined): the max response was -5.66%.

`CNC(=S)NS(=O)(=O)c1cc(CCNC(=O)c2cc(Cl)ccc2OC)ccc1OC`: the max response was 3.39%.

For `FC(F)(F)c1ccc(Nc2nc(-c3c(C(F)(F)F)nc4ccccn34)cs2)cc1`, the Potency is 5.8 µM (active).

Regarding `O=C(O)c1cccc(S(=O)(=O)N2CCc3ccccc3C2)c1`, the max response was 0.0752%.

Consider `CC[C@@H](O)C[C@@H]1C(C)=C[C@@H]2CCCC[C@@H]2[C@@]1(C)C(=O)O`, for which the max response was -0.45%.

For `CN(CCc1ccc(Nc2ncc(-c3cccnc3)s2)cc1)Cc1ccccc1`, the max response is -10.2%.

Turning to `COc1cc(Br)c(Nc2nc(-c3c(C)nc4ncccn34)cs2)c(Br)c1`, the Potency is 4.61 µM (active).

In the case of `COc1cc(O)cc(C)c1C(=O)O[C@H]1[C@@H](OC(C)=O)[C@H](n2ccc(=O)[nH]c2=O)O[C@@H]1CO`, the molecule was called inactive.

Turning to `CC1(C)CC2=C3C=CC4C5(C)CCC(O)C(C)(C)C5CCC4(C)C3(C)CCC2(C)C(O)C1` (centres undefined), the max response is -3.63%.

For `CC(O)/C=C/C1(O)C2(C)COC1(C)CC(O)C2` (centres undefined), the max response was -12.7%.

For the molecule `O=C(O)CCCCCC[C@H]1C(=O)NC(=O)N1CC[C@@H](O)C1CCCCC1`, the max response was 3.98%.

With `CC(=O)O[C@@](C)(C(=O)/C=C/C(C)(C)O)[C@H]1[C@H](O)C[C@@]2(C)[C@@H]3CC=C4[C@@H](C=C(O)C(=O)C4(C)C)[C@]3(C)C(=O)C[C@]12C`, the Potency is 2.82 µM (active).

Regarding `CCN(Cc1cccnc1)C(=O)CN(c1ccc(OC)nc1)S(=O)(=O)c1ccccc1C`, the max response was -4.21%.

With `CCOC(=O)C(CCc1ccccc1)NC1CSC(c2cccs2)CN(CC(=O)O)C1=O` (centres undefined), the max response was 2.02%.

On to `CN(C)CCn1cc(S(=O)(=O)c2cccc(F)c2)c2cccnc21`, for which the call was inactive.

Consider `COc1ccc(/C=C/C(=O)O[C@@H]2[C@@H](O)[C@H](C)O[C@@H](O[C@H]3[C@@H]4C=CO[C@@H](O[C@H]5O[C@@H](CO)[C@H](O)[C@@H](O)[C@@H]5O)[C@@H]4[C@@]4(CO)O[C@@H]34)[C@@H]2OC(C)=O)cc1`, for which the max response was -2.4%.

Turning to `Cc1csc(NC(=O)c2ccc(COc3cccc(Cl)c3)o2)n1`, the max response is -4.74%.

Take `CCC1=CC2CN(C1)Cc1c([nH]c3ccccc13)[C@@](C(=O)OC)(c1cc3c(cc1OC)N(C)[C@H]1[C@@](O)(C(=O)OC)[C@H](OC(C)=O)[C@]4(CC)C=CCN5CC[C@]31[C@@H]54)C2` (some centres undefined): the Potency was 0.126 µM (active).

`COc1ccc(C(=O)n2c(C)c(Cc3cccc(O[C@@H](C)C(=O)O)c3)c3cc(OC(F)(F)F)ccc32)cc1`: the max response is -19.1%.

On to `CC1(C)CC[C@]2(C(=O)O[C@@H]3O[C@H](CO[C@@H]4O[C@H](CO)[C@@H](O)[C@H](O)[C@H]4O[C@@H]4O[C@H](CO)[C@@H](O)[C@H](O)[C@H]4O)[C@@H](O)[C@H](O[C@@H]4O[C@H](CO)[C@@H](O)[C@H](O)[C@H]4O)[C@H]3O)CC[C@]3(C)C(=CCC4[C@@]5(C)CC[C@@H](O)[C@@](C)(C(=O)O[C@@H]6O[C@H](CO)[C@@H](O)[C@H](O)[C@H]6O)C5CC[C@]43C)[C@@H]2C1` (some centres undefined), for which the result was inactive.
